Drawing on PubChem BioAssay AID720706 (Broad Institute, 2013), this text covers GFP signal change (wild-type ribosome), OD600 change and RFP signal change for 43 molecules.

Out of some 350,000 compounds screened, about 5,500 (1.6%) were called active.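 How the source made its calls: active means significant combined selectivity score with lowered wild-type GFP, culture density cut under 30%, mutant RFP and density less affected; inactive means any of these conditions unmet.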 The full list was thinned out, with actives kept by preference.

The assay can be described thus: reduced GFP signal of wild-type E. coli, primary screen, bacterial rRNA inhibitor project, GFP/RFP fluorescence, OD600, single point (AID 720706). The conditions noted are these: E. coli WT GFP vs humanized-ribosome RFP mutants, 24 h; GFP signal change (wild-type ribosome): stronger effect = lower value, DMSO median 0, no signal -100; OD600 change: measured here: OD600 growth, DMSO median 0, no signal -100; RFP signal change: measured here: RFP humanized mutant strains, DMSO median 0, no signal -100, concentration not given here.
As for `COc1ccc(CCNC(=O)COC(=O)/C=C/c2cccs2)cc1OC`, the GFP signal change (wild-type ribosome) was -13.7% (inactive), the OD600 change was -0.226% and the RFP signal change worked out at 6.24%.
For `O=C(NCCS(=O)(=O)N1CCN(c2ccccc2)CC1)c1ccco1`, in that order: -1.63% (inactive), -7.54% and -1.71%.
For `Cn1cc(CCC(=O)NCc2ccc3c(c2)OCO3)c2ccccc21`, in that order: -21.5% (active), -10.6% and 2.95%.
The matching figures for `COc1ccc(CCNC(=O)Cc2ccc(C)cc2)cc1OC`: 1.64% (inactive), 11.3% and -4.01%.
For `O=C(NCCc1ccccc1)c1cccc(NC(=O)c2ccccc2)c1`, the GFP signal change (wild-type ribosome) was -23.9% (active), the OD600 change was -10% and the RFP signal change was 0.86%.
For `O=C(COC(=O)Cc1ccc(Cl)cc1Cl)NCc1ccco1`, in that order: -17.4% (inactive), -6.25% and 0.815%.
For `CO[C@@H]1CN(C)C(=O)c2cc(NC(=O)C3CC3)ccc2OC[C@@H](C)N(C(=O)NC(C)C)C[C@@H]1C`, in that order: 2.5% (inactive), 1.51% and -0.768%.
The matching figures for `COc1ccc(S(=O)(=O)Nc2ccc3c(c2)CC(=O)N([C@@H](C)CO)C[C@H](C)[C@@H](CN(C)Cc2ccc(C(=O)O)cc2)O3)cc1`: -0.025% (inactive), -7.85% and -0.315%.
Regarding `Cc1ccccc1NC(=O)CCOc1ccccc1`, the GFP signal change (wild-type ribosome) is 6.54% (inactive), the OD600 change was -4.25% and the RFP signal change was 2.04%.
As to `COc1ccc(/C=C2/CCCc3ccccc3C2=O)cc1`, the GFP signal change (wild-type ribosome) was -37.4% (inactive), the OD600 change was determined as -62.5% and the RFP signal change was -10.8%.
For the molecule `CN(C)CCCNC(=O)/C=C/c1ccc(OCc2c(F)cccc2Cl)cc1`, the GFP signal change (wild-type ribosome) is -45.5% (active), the OD600 change is -31% and the RFP signal change is -4.52%.
For `COc1ccc(-c2cn(CC[C@@H]3CC[C@@H](NS(=O)(=O)c4ccccc4C)[C@H](CO)O3)nn2)cc1`, in that order: -0.161% (inactive), 0.015% and 1.23%.
The matching figures for `Cc1noc(C)c1S(=O)(=O)Nc1ccc2c(c1)CC(=O)N([C@H](C)CO)C[C@@H](C)[C@@H](CN(C)Cc1ccncc1)O2`: -1.08% (inactive), 6.97% and 0.021%.
For `COc1ccc(NC(=O)CSc2nc(SC)ns2)c(OC)c1`, in that order: -4.47% (inactive), -9.82% and 2.07%.
Regarding `O=c1oc(-c2ccccc2NS(=O)(=O)c2ccc(Cl)cc2)nc2ccccc12`, the GFP signal change (wild-type ribosome) was -33.6% (active), the OD600 change is -24.4% and the RFP signal change was 0.207%.
In the case of `CC(=O)N1N=C(c2ccncc2)OC1(Cc1ccccc1)Cc1ccccc1`, the GFP signal change (wild-type ribosome) was -37.5% (active), the OD600 change is -22% and the RFP signal change was -2.93%.
On to `CC(C)C[C@H](NC(=O)N1CCn2c1nc1ccccc12)C(=O)NC1CC1`, for which the GFP signal change (wild-type ribosome) was 0.495% (inactive), the OD600 change is 2.23% and the RFP signal change worked out at -1.23%.
The matching figures for `Cc1cc2cc(CN(Cc3cccs3)Cc3nnnn3CC3CCCO3)c(=O)[nH]c2cc1C` (centres undefined): -7.06% (inactive), -4.84% and -2.86%.
The matching figures for `Cc1ccc(C(=O)N2CCCc3ccccc32)c(Cl)c1`: -20.5% (inactive), -35.7% and -12.1%.
For `O=C(Nc1ccc(C(F)(F)F)cc1)c1cccc(-n2cnnn2)c1`, in that order: -24.6% (active), -17.2% and -9.02%.
On to `C[C@H](O)C#Cc1cnc2c(c1)C(=O)N([C@H](C)CO)C[C@H](C)[C@@H](CN(C)C(=O)Nc1ccc(F)cc1)O2`, for which the GFP signal change (wild-type ribosome) is 1.18% (inactive), the OD600 change was found to be 9.67% and the RFP signal change was -3.38%.
Regarding `CSc1ccc(CNCCN2CCOCC2)cc1`, the GFP signal change (wild-type ribosome) is 6.43% (inactive), the OD600 change was 16.1% and the RFP signal change is -0.625%.
Take `Cc1cc2ccccn2c1C(=O)c1cccc(F)c1`: the GFP signal change (wild-type ribosome) is -7.7% (inactive), the OD600 change was determined as -19.4% and the RFP signal change is -0.345%.
The matching figures for `COc1ccc(CN(C)C[C@H]2OCc3cn(nn3)CCCC(=O)N([C@@H](C)CO)C[C@@H]2C)cc1`: -0.663% (inactive), 4.94% and -1.83%.
The matching figures for `C[C@H](O)C#Cc1cnc2c(c1)C(=O)N([C@@H](C)CO)C[C@@H](C)[C@@H](CN(C)C(=O)Cc1ccccn1)O2`: 7.53% (inactive), 12.6% and -0.505%.
With `O=C(Nc1ccccc1Cl)Nc1cccc2cccnc12`, the GFP signal change (wild-type ribosome) is -27.2% (active), the OD600 change was -17.3% and the RFP signal change was determined as -8.08%.
Turning to `CCOC(=O)C1C(=O)NCC1c1ccccc1` (centres undefined), the GFP signal change (wild-type ribosome) is 8.68% (inactive), the OD600 change is -9.73% and the RFP signal change amounted to 1%.
Regarding `C[C@@H]1CC=CC[C@@H](c2ccccc2)NC(=O)[C@@H](Cc2ccccc2)N(C)C(=O)c2ccccc2O1` (mixture of isomers), the GFP signal change (wild-type ribosome) is -3.7% (inactive), the OD600 change was -8.18% and the RFP signal change was found to be -0.954%.
For `O=S(=O)(N[C@@H]1CC[C@H](CCn2cc(C3(O)CCCC3)nn2)O[C@@H]1CO)c1ccc(Cl)cc1`, the GFP signal change (wild-type ribosome) was 1% (inactive), the OD600 change is -3.78% and the RFP signal change worked out at -2.53%.
As to `CCNC(=O)c1cccc(NC(=O)C2CC(=O)N(CCc3ccccc3)C2)c1` (centres undefined), the GFP signal change (wild-type ribosome) is 8.73% (inactive), the OD600 change was 3.98% and the RFP signal change is 1.88%.
Turning to `COc1ccc2c3c(n(C)c2c1)[C@H](CO)NCC31CN(Cc2cc(F)ccc2F)C1`, the GFP signal change (wild-type ribosome) is -2.04% (inactive), the OD600 change is 1.28% and the RFP signal change is 1.51%.
In the case of `O=[N+]([O-])c1cc(C(F)(F)F)ccc1NCCc1ccncc1`, the GFP signal change (wild-type ribosome) was 1.68% (inactive), the OD600 change is 6.66% and the RFP signal change is -1.21%.
For `CCc1ccc2nc(N(CCCN(C)C)C(=O)c3ccc4c(c3)OCCO4)sc2c1`, in that order: -22.5% (active), -7.47% and 6.9%.
Regarding `CN(CCOc1ccc(CC2SC(=O)NC2=O)cc1)c1ccccn1` (centres undefined), the GFP signal change (wild-type ribosome) was -18.5% (active), the OD600 change was -19.1% and the RFP signal change was 5.83%.
For `C[C@@H]1CN([C@H](C)CO)C(=O)Cc2cc(N(C)C)ccc2O[C@H]1CN(C)C(=O)NC1CCCCC1`, in that order: -0.659% (inactive), 5.18% and -1.29%.
As to `C[C@@H]1CN([C@H](C)CO)C(=O)c2cc(NC(=O)Cn3cnnn3)ccc2O[C@@H]1CN(C)Cc1ccc(C(F)(F)F)cc1`, the GFP signal change (wild-type ribosome) is -1.05% (inactive), the OD600 change was -5.5% and the RFP signal change turned out to be -0.189%.
For `Cn1c(=O)n(C)c2cc(NS(=O)(=O)c3ccc(F)cc3)ccc21`, in that order: 0.225% (inactive), 0.76% and -4.92%.
The matching figures for `COc1ccccc1C#Cc1ccc2c(c1)O[C@H](CN(C)Cc1cccnc1)[C@@H](C)CN([C@H](C)CO)S2(=O)=O`: -5.86% (inactive), -7.99% and 4.04%.
In the case of `CCOC(=O)c1c(N)sc2c1CCCC2=O`, the GFP signal change (wild-type ribosome) was 1.16% (inactive), the OD600 change is -0.897% and the RFP signal change was -0.662%.
As to `CS(=O)(=O)Nc1ccc2c(c1)[C@@H]1C[C@H](CC(=O)NCc3ccccn3)O[C@@H](CO)[C@@H]1O2`, the GFP signal change (wild-type ribosome) is 2.36% (inactive), the OD600 change stood at -0.375% and the RFP signal change is 1.41%.
The matching figures for `COc1ccccc1C(=O)Nc1ccc2c(c1)C(=O)N(C)C[C@@H](OC)[C@@H](C)CN(CC1CC1)[C@@H](C)CO2`: -1.52% (inactive), -3.13% and 0.12%.
Regarding `COCC#Cc1ccc([C@H]2[C@H](CO)N3CCCCN(Cc4ccncc4)C[C@@H]23)cc1`, the GFP signal change (wild-type ribosome) was -2.93% (inactive), the OD600 change is -2.59% and the RFP signal change was -5.64%.
Turning to `CCOC(=O)C1(C)NC(c2ccco2)C2C(=O)N(c3ccccc3)C(=O)C21` (centres undefined), the GFP signal change (wild-type ribosome) is 7.82% (inactive), the OD600 change is 18.6% and the RFP signal change is 3.41%.
